# FEN1 inhibitor – qHTS Assay for the Inhibitors of Human Flap endonuclease 1 (FEN1) | Potency, µM (doses to about 114 µM), for inactives: top-dose activity change, negative = inhibition, hits mostly inhibitors | 0.35% of 390,000 active | AID 588795, 2011 | P39748 | Recombinant FEN1 flap cleavage, fluorescence, 15 min; note: potency is the fitted concentration of half-maximal effect; nearly all actives have a fitted effect of over 65% in size
#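 Potency values derive from four-parameter Hill fits of normalized qHTS data. The reaction used 10 nM FEN1 preincubated 15 min at room temperature with compound, then 50 nM DNA substrate, read at 0 and 15 min.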
# PGK inhibitor – qHTS Assay to Find Inhibitors of Phosphoglycerate Kinase; PGK/GAPDH coupled, Kinase-Glo luminescence, 60 min; Phosphoglycerate kinase, glycosomal (Trypanosoma brucei brucei), P07378; Potency, µM (top dose mostly 57.5 µM), without a hit: top-dose activity change, negative = inhibition, most hits filed as inhibitors; 0.043% of 380,000 active; note: potency is the fitted concentration of half-maximal effect; nearly all actives have a fitted effect of over 60% in size
#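 Recombinant glycosomal PGK reaction used 1,3-bisphosphoglycerate generated in-well by GAPDH (100nM final) in 100mM TEA pH 7.6, 5mM MgCl2, 0.01% Tween-20. After 60 minutes at room temperature, ATP was read by Kinase-Glo Plus luminescence end-point.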
# PI5P4K alpha inh – qHTS for Inhibitors of phosphatidylinositol 5-phosphate 4-kinase (PI5P4K); Phosphatidylinositol 5-phosphate 4-kinase type-2 alpha (Homo sapiens), P48426; PI5P4Kalpha enzyme, ADP-Glo luminescence, 60 min; stronger effect = lower value; max response, %; 1.2% of 330,000 active; AID 652105, 2013; active = max response of -50% or lower; inconclusive = between -30% and -50%; inactive = -30% or higher; note: value at the top dose of about 77 µM
#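 Enzyme plus substrate dispensed, test compounds pinned in, then ATP (5 microM final) added. After 60 min at RT, ADP-Glo reagent 1 for 45 min and reagent 2 for 30 min preceded luminescence imaging.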
# Tb PFK inh – qHTS Assay to Find Inhibitors of T. brucei phosphofructokinase | ATP-dependent 6-phosphofructokinase (Trypanosoma brucei brucei), O15648 | T. brucei PFK, ADP-Glo luminescence | Potency, µM (series often up to 57.5 µM), for the others: at the top dose activity, negative = inhibition, most hits filed as inhibitors | 0.17% of 330,000 active;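 note: potency is the fitted concentration of half-maximal effect; 0% = uninhibited 1x PFK enzyme wells and -100% = no-enzyme wells; nearly all actives have a fitted effect of over 60% in size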
#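 Activity is normalized to no-enzyme wells (full inhibition) and 1.25 nM enzyme wells (no inhibition). Reaction: 0.5 mM F6P, 0.1 mM ATP, 45 min RT, ADP-Glo luminescence; concentration-response curves fitted and classed by quality.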
# WRN inhibitor – qHTS for Inhibitors of WRN Helicase | Bifunctional 3'-5' exonuclease/ATP-dependent helicase WRN (Homo sapiens), Q14191 | WRN helicase unwinding, fluorescent forked duplex, kinetic | Potency, µM (top dose mostly 114 µM), without a hit: top-dose activity change, negative = inhibition, usual class: inhibitors | 0.46% of 360,000 active; note: potency is the fitted concentration of half-maximal effect; nearly all actives have a fitted effect of over 55% in size
#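 Kinetic fluorescence helicase assay: unwinding of a quenched forked DNA duplex (100 nM final) with 2 mM ATP final raises red fluorescence (525/598 nm). Compounds sat 15 min at room temperature with 20 nM WRN beforehand.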
# TDP1 block – qHTS Assay for Inhibitors of Tyrosyl-DNA Phosphodiesterase (TDP1); recombinant TDP1, AlphaScreen DNA substrate cleavage; 0.28% of 350,000 active; Tyrosyl-DNA phosphodiesterase 1 (Homo sapiens), Q9NUW8; Potency, µM (highest dose often 130 µM), without a hit: top-dose activity change, negative = inhibition, most hits filed as inhibitors; note: potency is the fitted concentration of half-maximal effect; nearly all actives have a fitted effect of over 40% in size
# Target sequence (Q9NUW8 whole entry, looked up): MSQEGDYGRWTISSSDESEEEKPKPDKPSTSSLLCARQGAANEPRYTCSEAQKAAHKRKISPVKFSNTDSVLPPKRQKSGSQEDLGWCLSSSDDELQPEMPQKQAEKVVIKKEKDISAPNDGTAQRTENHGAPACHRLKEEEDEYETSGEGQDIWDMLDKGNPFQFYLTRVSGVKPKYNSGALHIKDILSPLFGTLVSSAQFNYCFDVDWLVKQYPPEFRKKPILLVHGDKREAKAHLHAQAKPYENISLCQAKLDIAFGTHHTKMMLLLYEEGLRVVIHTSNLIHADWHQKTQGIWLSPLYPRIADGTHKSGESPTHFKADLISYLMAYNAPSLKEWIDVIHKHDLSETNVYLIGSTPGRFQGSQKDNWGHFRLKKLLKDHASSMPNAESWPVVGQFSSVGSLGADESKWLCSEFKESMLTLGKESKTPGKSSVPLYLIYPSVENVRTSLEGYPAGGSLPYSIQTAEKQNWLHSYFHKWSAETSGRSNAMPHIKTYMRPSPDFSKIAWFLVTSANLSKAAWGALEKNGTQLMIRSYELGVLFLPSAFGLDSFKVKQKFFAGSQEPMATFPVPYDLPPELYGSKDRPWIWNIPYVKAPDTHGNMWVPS
#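 Here, a 5' biotin and 3' phosphotyrosine-FITC DNA oligonucleotide reports Tdp1 activity: intact substrate bridges AlphaScreen beads, while cleavage leaves a 3' phosphate and drops signal. All incubations at room temperature.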
# Active calls of the source: *; i = inactive; ? = inconclusive; · = no result given; [ ] = dose if it differs, or a comment. Compounds with a hit are over-represented: about 1.5% of the library has one in this group of screens. Unless noted, calls come from the whole dose curve; as a rule, active = well fitted curve in the direction sought with a large enough effect; inconclusive = small, poorly fitted or top-dose-only effect, or another doubt; inactive = no such curve, though single readings can be large; an effect the other way counts as inactive or inconclusive. Unless noted, % is set by controls: 0 for no effect and ±100 for the full control effect.
SMILES,FEN1 inhibitor,PGK inhibitor,PI5P4K alpha inh,Tb PFK inh,WRN inhibitor,TDP1 block
c1ccc2c(c1)Cc1cc3cc4c(cc3nc1-2)OCO4,·,·,·,·,·,1%
COc1ccc(C2Nc3ccccc3C(=O)N2Cc2ccccn2)cc1COc1ccc(NC(C)=O)cc1 (centres undefined),·,·,·,·,·,-11%
Cc1ccc(C)c(C(=O)Cn2ncc(Cl)c(Cl)c2=O)c1,2%,0%,-4,1%,-8%,7%
CCc1nnc(NS(=O)(=O)c2ccc(N/C=C\C(=O)c3ccc4ccccc4c3)cc2)s1,?,-11%,?,3%,50µM*,-11%
COc1ccccc1OCC(=O)N/N=C(\C)c1ccc2ccccc2c1,·,-9%,-68*,·,-4%,·
O=[N+]([O-])c1cnc(Sc2ccncn2)c([N+](=O)[O-])c1,·,-7%,-74*,·,-27%,·
CCOc1ccc(NC(=O)c2cnn3c2NC(C)=C(C(=O)Nc2ccc(Cl)cc2)C3c2ccc(OC)c(OC)c2)cc1 (centres undefined),-4%,i,·,·,·,0%
CCCOc1ccc(Cc2nn3c(=O)/c(=C/c4ccco4)sc3nc2=O)cc1,?,-27%,?,7%,56µM*,·
Cc1ccc(-n2ncc3c2CC(C)(C)CC3NC(=O)CCc2ccncc2)cc1 (centres undefined),9%,8%,-1,0%,-19%,22µM*
Cc1cc([N+](C)(C)C)cc(C)c1/C=C/c1ccnc2ccccc12,22µM*,·,·,·,·,·
O=C(COn1nnc2ccccc21)NCC1CCCCC1,0%,6%,-1,21%,1%,-2%
CCN1CCN(c2nc(C)nc3c2sc(=S)n3C)CC1,?,-5%,-25,19µM*,11%,-5%
OCCN(Cc1ccccc1)Cc1cccc(Cl)c1Cl,-14%,4%,·,-12%,-5%[57.1 µM],16µM*
C#CCNC(=O)C1=C[C@H](c2ccc(C(F)(F)F)cc2)C[C@H](OCCCCO)O1,7%,-5%,-15,-6%,-1%,-1%
Oc1c(Cl)cc(Cl)cc1C=Nc1ccc(N2CCOCC2)cc1,-1%,0%,3,-5%,?,·
Cc1cc(=O)c2c(O)c3c(O)cc(O)c4c5c(O)cc(O)c6c(O)c7c(=O)cc(C)c8c1c2c(c34)c(c65)c78,·,·,·,·,·,21%
Cc1nn(CCCC(=O)NCCc2ccc(Cl)cc2)c(=O)c2c1sc1ccccc12,45µM*,-4%,·,·,·,6%
Cc1sc2ncnc(N[C@@H](CCC(=O)O)C(=O)O)c2c1C,-10%,0%,1,1%,-8%,2%
COc1cccc(C2CC(c3cccs3)=NN2C(=O)CSc2nc3c(cnn3-c3ccc(F)cc3)c(=O)[nH]2)c1OC (centres undefined),18µM*,-3%,7,-5%,5%,3%
Cc1cnccn1,4%,·,·,·,·,·
O=C1C=CC2=C3c4cc(O)c(O)cc4CC3(O)COC2=C1O (centres undefined),3.5µM*,2.8µM*,-90*,·,4.5µM*,?
Cn1c(=O)c2c(ncn2CC(=O)OCC(=O)c2ccc(Br)cc2)n(C)c1=O,·,-3%,-57*,·,-3%,·
Cc1ccsc1C(=O)N1CCC1(C)C(=O)NS(=O)(=O)c1ccccc1C(F)(F)F (centres undefined),·,·,3,·,-7%,·
O=C(O)c1cccc(NC(=S)NC(NC(=O)c2ccccc2[N+](=O)[O-])C(Cl)(Cl)Cl)c1 (centres undefined),17%,3%,-9,-1%,-6%,-3%
COc1cc(/C=C2\SC(=O)N(c3ccc(Cl)cc3)C2=O)cc([N+](=O)[O-])c1O,?,-9%,-51*,0%,?,-10%
SMILES,FEN1 inhibitor,PGK inhibitor,PI5P4K alpha inh,Tb PFK inh,WRN inhibitor,TDP1 block
COc1ccc(/C=C2/SC(=S)N(CC(=O)O)C2=O)cc1OCc1ccc(Cl)cc1,?,-25%,-12,0%,56µM*,·
O=C(NNC(=O)c1cccc(-n2cccc2)c1)c1ccc(F)cc1,-17%,-8%,-68*,?,?,·
CCCCCCCCCCCNC(=O)c1ccoc1C,-22%,8%,-19,0%,50µM*,2%
O=C1C(Cl)=C(Nc2ccccc2)C(=O)c2ccccc21,-10%,-15%,4,3%,-6%,1%
O=C(c1ccccc1)c1cc(Cl)ccc1N1C(=O)C=CC1=O,-24%,i,-66*,?,14µM*,6%
CCCCC/C=C\C/C=C\C/C=C\CCCCC(=O)O,-1%,0%,-54*,-9%,?,-15%
Cc1ccc(NC(=O)CSc2nnc(CNC(=O)c3ccco3)n2C)cc1C,4%,-2%,1,-2%,15%,·
O=C(O)c1ccc2c(c1)C(=O)N(CCCCCCCN1C(=O)c3ccc(C(=O)O)cc3C1=O)C2=O,-5%,i,-78*,0%,-9%[57.1 µM],·
COc1cc(/C=C2/C(=O)NN(c3ccc(C)c(Cl)c3)C2=O)cc([N+](=O)[O-])c1O,?,·,-67*,?,?,·
CN1C(=O)/C(=C/c2ccc(-c3ccccc3[N+](=O)[O-])o2)SC1=Nc1ccc(Cl)c(C(=O)O)c1,45µM*,-16%,-60*,7%,56µM*,11%
Cc1ccc2oc(=O)c(/C=C(\O)c3sc(C)nc3C)nc2c1,-5%,i,-2,-9%,0%,1%
CCOc1ccc(S(=O)(=O)Nc2cc(NS(=O)(=O)c3ccc(OCC)cc3)cc(C(=O)O)c2)cc1,-10%,-13%,-25,-4%,-23%,3.5µM*
O=C(CSc1nc2ccccc2c2nc(-c3ccccc3)nn12)Nc1ccc(F)cc1,2%,-7%,·,·,·,9%
O=C(CNC(=O)/C=C/c1ccco1)N=Nc1c(O)[nH]c2ccccc12,-3%,?,-2,?,0%,40µM*
COC1=CC(=O)C(C2CC(=O)c3c(O)cc(O)cc3O2)=CC1=O (centres undefined),50µM*,-4%,?,·,28µM*,·
O=C(NCCc1ccccc1)c1c(O)c2cccc3c2n(c1=O)CC3,-5%,10%,3,-8%,-9%,9%
C#CCOCCOCCOCCNc1nc(N2CCN(C(=O)[C@H](Cc3cc4ccccc4[nH]3)n3cc([C@@H](N)Cc4ccc(O)cc4)nn3)CC2)nc(N2CCN(C(=O)[C@H](Cc3cc4ccccc4[nH]3)n3cc([C@@H](N)CC(C)C)nn3)CC2)n1,?,1%,?,-14%,-31%,9%
O=C1S/C(=C\c2cccs2)C(=O)N1c1ccc(O)cc1,-2%,·,1,-2%,-1%,·
O=C(/C=C/c1cccc([N+](=O)[O-])c1)Nc1cc(C(=O)O)cc(C(=O)O)c1,-6%,-9%,-16,14%,?,-5%
C[C@H]1Cc2c(COc3ccccc3)nc3c(c2CO1)CN(C(=O)c1ccco1)CC3,·,·,·,·,·,15%[12.3 µM]
C/C(=N\NC(=O)Cc1cccn1C)c1ccc2ccccc2c1,-10%,6%,-21,-2%,-12%,5%

# Source: PubChem (National Center for Advancing Translational Sciences (NCATS))
